Screening results as filed in PubChem BioAssay.
Hits are enriched below; roughly 3.1% of the tested compounds scored in any of these assays.
BoNT A protease – inhibitors of Botulinum neurotoxin A light chain protease | 0.17% of 360,000 active | multiplex microsphere protease substrate cleavage, flow cytometry | AID 588499 | inhibition, % at 10 µM; note: plate controls were buffer without enzyme for full effect and enzyme alone for no effect
Autofluor counter – counter-screen for toxin protease inhibitors: compound fluorescence. 3.1% of 360,000 active. compound autofluorescence counterscreen, microsphere flow cytometry; active compounds read high. fluorescence intensity (test concentration not listed); in the data active = fluorescence intensity above about 16000; inconclusive = no clear call, values can overlap the other calls
Anthrax LF inh2 – blocks Bacillus anthracis lethal factor protease | inhibition, % at 10 µM | multiplex microsphere protease cleavage assay, LF | 0.12% of 360,000 active | P15917; note: plate controls were buffer without enzyme for full effect and enzyme alone for no effect
Target sequence (P15917 whole entry, looked up): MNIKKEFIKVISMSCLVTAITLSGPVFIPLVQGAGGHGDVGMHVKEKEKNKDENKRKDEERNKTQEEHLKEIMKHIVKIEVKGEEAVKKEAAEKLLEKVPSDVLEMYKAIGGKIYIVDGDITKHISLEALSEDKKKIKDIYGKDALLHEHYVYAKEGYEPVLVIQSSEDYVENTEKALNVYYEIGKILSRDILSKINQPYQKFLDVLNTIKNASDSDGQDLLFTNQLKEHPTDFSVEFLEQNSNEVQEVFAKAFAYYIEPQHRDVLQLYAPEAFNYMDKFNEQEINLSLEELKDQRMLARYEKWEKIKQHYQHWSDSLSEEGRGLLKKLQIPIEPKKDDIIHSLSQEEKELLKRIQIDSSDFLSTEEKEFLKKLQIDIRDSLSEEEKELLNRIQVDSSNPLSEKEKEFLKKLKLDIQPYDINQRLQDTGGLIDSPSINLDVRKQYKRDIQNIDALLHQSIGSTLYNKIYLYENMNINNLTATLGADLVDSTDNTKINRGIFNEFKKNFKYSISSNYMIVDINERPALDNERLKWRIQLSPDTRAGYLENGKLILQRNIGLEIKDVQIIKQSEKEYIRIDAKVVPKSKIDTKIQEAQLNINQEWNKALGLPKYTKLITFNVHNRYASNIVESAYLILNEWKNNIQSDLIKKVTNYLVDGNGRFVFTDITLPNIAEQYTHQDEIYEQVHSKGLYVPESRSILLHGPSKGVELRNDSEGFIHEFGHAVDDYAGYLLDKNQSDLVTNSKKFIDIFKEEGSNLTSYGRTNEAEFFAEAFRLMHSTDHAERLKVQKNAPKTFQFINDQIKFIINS
BoNT-F LC inh – blocks Botulinum neurotoxin F light chain protease. Multiplex microsphere protease cleavage assay, flow cytometry. 0.22% of 360,000 active. inhibition, % at 10 µM; in the data active = inhibition above about 35%, passing the limit was not always enough; inconclusive = no clear call, values can overlap the other calls; note: plate controls were buffer without enzyme for full effect and enzyme alone for no effect
SSB-PriA inh – K. pneumoniae PriA-SSBct interaction inhibition | AID 1272365 | inhibition, % at 33 µM | AlphaScreen SSBct-PriA binding, biotinylated peptide | 0.6% of 430,000 active; in the data active = inhibition mostly above about 37%, no sharp cut-off; inactive = mostly below about 20%;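 note: plate controls were negative control peptide for no effect and reference peptide for full effect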
* hit, by the source's call; ? = inconclusive; nt = no result shown. Cut-off read from the data, not from the text of the source, unless noted: active = inhibition above about 30%; inconclusive = no clear call, values can overlap the other calls; inactive = below that.

SMILES	BoNT A protease	Autofluor counter	Anthrax LF inh2	BoNT-F LC inh	SSB-PriA inh
O=C(Nc1c(C(=O)N2CCOCC2)cnn1-c1ccccc1)c1ccco1	?	23770*	-4	-2	-34
CCN(C(=O)c1cccnc1)c1ccccc1	0	3661	3	-28	-11
Cc1cc2c(cc1C)N(C(=O)CSC1=NCCS1)C(C)(C)c1ssc(=S)c1-2	-2	21080*	-5	-6	60
O=C(c1ccccc1)N1CCCC(C(=O)N2CCCCCC2)C1 (stereo not given)	-3	24585*	-3	-6	-9
CCn1nnnc1-c1ccc(OC)c(S(=O)(=O)NCCc2ccccc2)c1	?	19509*	-10	-2	-8
O=C(NC1(C(F)(F)F)NC(=O)N(Cc2ccccc2)C1=O)c1cccnc1 (stereo not given)	1	2897	0	-1	15
O=C(OCc1ccccc1)Oc1cncc(C(=O)O)c1	-3	16938*	-6	-5	-13
Cc1nn(Cc2ccc(C(=O)n3cccn3)o2)c(C)c1Br	0	3805	1	4	-13
Cc1cccc(Nc2nc(C)cc(C)c2C#N)c1	-1	4028	-7	?	-15
CC(=O)NC(=Nc1nc(C)cc(C)n1)Nc1cccc(C)c1	nt	nt	nt	nt	-3
COc1ccc(N2C(=O)CSC2c2ccc3c(c2)OCO3)cc1 (stereo not given)	-1	16403*	2	-2	-7
CCCCn1c(NS(=O)(=O)c2ccc(F)cc2)c(S(=O)(=O)c2ccc(C)cc2)c2nc3ccccc3nc21	nt	nt	nt	nt	56*
Cn1c(O)c(C2=c3ccccc3=NC2=O)sc1=Nc1ccc(Cl)cc1	3	19149*	0	2	-3
Cc1cc(N/C(=N\S(=O)(=O)c2ccc(F)cc2F)c2ccccc2)no1	-6	17822*	-4	-7	nt
CCOC(=O)N1CCN(C(=O)/C(=C/c2ccc(OC)cc2)NC(=O)c2ccccc2)CC1	0	2819	0	-13	-2
Cn1nc(-c2ccccc2)cc1C(=O)NCCSC1CCOCC1	nt	nt	nt	nt	-4
Cc1ccc(C(=O)NC(C(=O)N2CCN(C(=O)c3ccco3)CC2)S(=O)(=O)c2ccc(C)cc2)cc1 (stereo not given)	nt	nt	nt	nt	1
O=C(c1ccc(Cl)nc1)N1CCN(c2ccc(-c3ccc(Cl)cc3)nn2)CC1	nt	nt	nt	nt	-1
COc1ccc(N2CCN(C(=O)c3ccc(NS(=O)(=O)c4ccc(F)c(F)c4)cc3)CC2)cc1	-4	17709*	-1	-6	14
COc1ccc(NS(=O)(=O)c2cccc3cccnc23)cc1	1	6368	3	-1	15
CCSc1nc2c(sc3ccccc32)c(=O)n1C(C)C	1	23016*	0	0	-14
CSc1ccccc1C(=O)NCCOc1ccccc1C	0	3993	2	-3	-3
CCOC(=O)C1CCCN(c2c(N3CCOCC3)c(=O)c2=O)C1 (stereo not given)	-1	4540	-3	-12	-5
Cc1ccc(NC(=O)C(=O)NCc2cccs2)c([N+](=O)[O-])c1	nt	nt	nt	nt	56*
N#C/C(=C/c1ccc(C(=O)O)cc1)C(=O)NCc1ccccc1	?	17589*	-2	-9	-4
SMILES	BoNT A protease	Autofluor counter	Anthrax LF inh2	BoNT-F LC inh	SSB-PriA inh
O=C1c2ccccc2S(=O)(=O)N1CCOc1ccc(F)cc1	-1	24481*	-2	-5	-46
O=C(Oc1ccc(Cl)cc1)c1ccc(N2CCOCC2)c([N+](=O)[O-])c1	0	2498	0	-3	30
CCN1CCN(S(=O)(=O)c2ccc(Cl)c(C(=O)Nc3nnc(C)s3)c2)CC1	-78	?	-18	-99	-13
COC(=O)CN(C(=S)Nc1ccc(F)cc1)C1CC(=O)N(c2ccc(OC)cc2)C1=O (stereo not given)	?	22916*	-1	-3	-14
COc1ccc(-c2cc(C(=O)Nc3cccc(C(C)=O)c3)no2)cc1	1	19306*	2	1	-3
CN(C)c1ncc(Br)c2c1CCCN2	nt	nt	nt	nt	-12
COCCCn1c(Cc2ccccc2)nnc1SCC(=O)N1CCCCC1	-2	22748*	0	-2	-9
O=C(COc1ccc(F)cc1F)N1CCCCCCC1	0	3613	10	-10	-1
COc1ccc(-n2c(N)cc(=O)nc2SCC(=O)N2CCN(c3ccccc3)CC2)cc1	-3	6629	-1	-13	7
CN(C)CCOC(C1CCCCC1)C1CCCCC1	-3	24587*	-6	-4	-24
CC(=O)N1CCC(CN2CCCC2)CC1	nt	nt	nt	nt	38*
Cc1ccc2nc(C)c(NC(=O)CCSc3ccccc3)c(=O)n2c1	nt	nt	nt	nt	-11
N#Cc1c(N)[nH]c(=S)c(C#N)c1-c1ccccc1	1	20825*	0	3	-19
O=C(Nc1ccc(CN2CCOCC2)cc1)c1ccc2ccccc2c1	0	4504	-7	-13	-8
Cc1cc(=O)[nH]c(S/C=C/c2ccccc2)n1	-2	20598*	-2	-3	-3
Cc1ccc(C(=O)Nc2ccccc2OC(F)F)cc1	?	23774*	-7	-2	-12
CCOC(=O)CSc1cn2c(n1)CCC2	-4	24514*	-3	-5	-25
COc1ccccc1-c1ccc(NC2CCCCC2)nn1	3	23544*	7	-2	-19
CN(Cc1ccccc1)C(=O)c1ncc(-c2ccccc2)o1	nt	nt	nt	nt	-7
O=c1c2c([N+](=O)[O-])cc([N+](=O)[O-])cc2sn1-c1ccc(Br)cc1	3	2407	-3	8	34
CCCN1CCCc2cc(CCNS(=O)(=O)c3ccc(C)cc3)ccc21	nt	nt	nt	nt	71
Cc1ccsc1C=Nn1c(-c2ccccn2)n[nH]c1=S	nt	nt	nt	nt	88*
CSc1ccccc1C(=O)NCc1ccc2c(c1)OCO2	1	20402*	-2	-2	-1
CCCCCC(=O)N/N=C/c1cccs1	0	22461*	-2	1	nt
COC(=O)c1ccc(NC(=O)CSc2ccc3nnc(-c4ccccn4)n3n2)cc1	nt	nt	nt	nt	-13
SMILES	BoNT A protease	Autofluor counter	Anthrax LF inh2	BoNT-F LC inh	SSB-PriA inh
O=C(NCCc1ccccc1)C(=O)NCc1ccsc1	nt	nt	nt	nt	-4
Cc1ccc(S(=O)(=O)c2nc(Nc3ccccc3N3CCOCC3)sc2Cl)cc1	1	16143*	0	-2	-20
Cc1nn(-c2cc(N3CCCCCC3)ccc2[N+](=O)[O-])c(=O)c2ccccc12	?	23118*	1	-2	-4
CC(=NNC(=O)c1ccccc1F)c1ccccn1	nt	nt	nt	nt	51*
O=C(Nc1nc(-c2ccccc2)cs1)C1CCCO1 (stereo not given)	?	9538	-2	-18	-9
CN=C1S/C(=C\c2cc(C)n(-c3ccccc3F)c2C)C(=O)N1C	4	20537*	-2	7	10
O=C(NCc1ccc(OC(F)(F)F)cc1)c1cccc2c1C(=O)c1ccc(N3CCCC3)cc1S2(=O)=O	3	2925	4	6	-23
Cc1ccc(-c2nn(CC(=O)NCC3CCCO3)c(=O)c3ccccc23)cc1 (stereo not given)	-3	23922*	-3	-9	-10
COc1cccc(C2CC(c3ccccc3Cl)Nc3ncnn32)c1 (stereo not given)	4	18432*	-7	5	-3
